# IDE cell inh: human IDE inhibitors in live cells, primary screen, fluorescence polarization, HEK cells, FAbetaB substrate; Insulin-degrading enzyme (Homo sapiens), P14735; FAbetaB cleavage; inhibition, % at 5.59 µM; actives 0.41% (n = 320,000); AID 434962, 2010;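 active means percent inhibition above the average of all tested compounds plus 3 SD, set per screening campaign, cut at about 16% in these data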;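 further: IDE supplied by intact live HEK cells; FP after avidin binding of uncleaved biotin substrate so inhibition keeps polarization high; 0% = DMSO wells and 100% = 60 µM reference IDE inhibitor Ii1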
# Rin1 Abl inh: inhibitors of Rin1-Abl protein binding, primary screen, biochemical, TR-FRET | AID 588664, 2011 | Tyrosine-protein kinase ABL1 (Homo sapiens) + Ras and Rab interactor 1 (Homo sapiens), … | actives 0.4% (n = 360,000) | inhibition, % at 7.35 µM; in the data active means inhibition above about 5%, passing the limit was not always enough
# Calb FLC: C. albicans growth inhibition with fluconazole, primary screen, CaCi-2 strain, Alamar Blue fluorescence; C. albicans CaCi-2 (fluconazole-resistant clinical isolate) + fluconazole, 48 h; growth inhibition, % (concentration not given with the values); actives 0.57% (n = 300,000);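 active means growth inhibition above about 58% in most replicates, limit read from the data, passing the limit was not always enough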;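 further: all wells also contain fluconazole at 8 µg/ml as a sub-toxic cotreatment; 0% = median of DMSO wells and 100% = median of geldanamycin control wells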
# TPT1 inhibitor: Candida albicans TPT1 enzyme inhibitors, primary screen, biochemical, fluorescence polarization. tRNA 2'-phosphotransferase TPT1 (Candida albicans SC5314). inhibition, % at 5 µM. recombinant caTPT1, FP RNA substrate dephosphorylation. AID 1962, 2009. actives 0.81% (n = 300,000);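 active means inhibition above the mean of all tested compounds plus 3 SD, set per screening campaign, cut at about 24% in these data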;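 further: plate controls were DMSO alone for no effect and ferristatin control at 100 nM for full effect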
# IDE act: human IDE activators in live cells, primary screen, fluorescence polarization, HEK cells, FAbeta-B substrate. AID 493087, 2011. actives 0.073% (n = 340,000). activation, % at 5.96 µM. FAbeta-B cleavage; 0% vehicle, 100% cell-free pure enzyme wells. Insulin-degrading enzyme (Homo sapiens), P14735;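 active means activation above the mean of all tested compounds plus 3 SD, set per screening campaign, cut at about 17% in these data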
# Rpn11 inh: Rpn11 (PSMD14) deubiquitinase inhibitors, primary screen, biochemical, fluorescence polarization, uHTS; human 26S proteasome, Ub4-pepOG fluorescence polarization; 20S core pre-blocked with epoxomicin; inhibition, % at 20 µM; 26S proteasome non-ATPase regulatory subunit 14 (Homo sapiens), O00487; actives 0.59% (n = 360,000); AID 588493, 2011;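 active means inhibition at 20 µM, scaled to each plate's controls, above about 33%, limit read from the data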
# TPT1 inh confirm: Candida albicans TPT1 inhibitors, confirmation, biochemical, fluorescence polarization, triplicate | AID 2149, 2009 | actives 74% (n = 2,400) | recombinant caTPT1, RNase T1 coupled | inhibition, % at 5 µM | shares compounds with TPT1 inhibitor;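 active means inhibition above the primary screen limit, the mean inhibition of all tested compounds plus 3 SD, cut at about 25% in these data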
# RNase T1 inh: RNase T1 inhibitors, counter-screen for TPT1 inhibitor project, biochemical, fluorescence polarization | inhibition, % at 5 µM | RNase T1 cleavage, 1536-well | AID 2153, 2009 | shares compounds with TPT1 inhibitor | actives 83% (n = 2,400);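 active means inhibition above the solvent-only control well mean plus 3 SD, limit set per screening run, cut at about 23% in these data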;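 further: plate controls were DMSO wells with enzyme for no effect and wells without RNase T1 for full effect; inhibitors block cleavage so intact labeled substrate keeps polarization high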
# * = called active by the depositor; u = inconclusive; x = not tested or not shown. Compounds with a hit are over-represented: about 2.3% of the library has one in this group of screens.
SMILES,IDE cell inh,Rin1 Abl inh,Calb FLC,TPT1 inhibitor,IDE act,Rpn11 inh,TPT1 inh confirm,RNase T1 inh
COc1ccccc1N1CCN(S(=O)(=O)CCNC(=O)c2cccs2)CC1,x,2.2,x,x,x,2.2,x,x
O=c1[nH]c2ccccc2nc1/C=C(\O)C1CC1,0.8,-5.8,11.0,26.7*,1.1,-2.5,4.5,8.2
Cc1ccc(-c2cc(=O)c3cc(F)ccc3[nH]2)cc1,1.0,0.0,22.6,-0.7,-2.2,-10.7,x,x
COC(=O)C1=C[C@@H](C(=O)OC)[C@@H]2C3=C(C(=O)[C@@]2(C)NC(=O)c2ccccc2)[C@H](c2ccccc2)[C@@H]2C(=O)NC(=O)[C@@H]2[C@@H]3C1,3.4,2.1,-5.2,-3.3,-4.0,-6.3,x,x
Cc1ccc2nc(N/N=C\c3ccc([N+](=O)[O-])o3)nc(-c3ccccc3)c2c1,1.3,-4.6,-2.0,52.3*,-3.4,34.2,49.5*,44.1*
CC(C)(C)OC(=O)N(Cc1ccccc1)Cc1cccc(OCc2cccc(NC(=O)c3ccccc3)c2)c1,x,1.6,x,x,2.2,-0.3,x,x
NC(=O)N/N=C/c1sc(=O)n(-c2ccccc2)c1Cl,1.2,-2.6,-1.1,38.9*,6.0,x,47.2*,66.2*
Cn1nnnc1SCc1nc2scc(-c3ccccc3)c2c(=O)[nH]1,2.8,-0.6,-15.4,4.9,-0.9,13.0,x,x
COCCNc1nc(-c2cc(C)n(CCc3ccc(OC)cc3)c2C)cs1,6.4,3.8,-24.8,48.0*,4.5,15.1,10.3,16.3
O=C(Nc1ccn(-c2ccccc2)n1)c1ccccc1Br,-3.8,3.4,-4.2,33.5*,4.3,-0.1,4.2,9.6
CCCCC(=O)N(C)c1c(C)nc2ccc(C(=O)N(C)Cc3ccco3)cn12,x,0.3,x,x,x,-1.6,x,x
O=C(NCc1c[nH]c2ccccc12)c1ccccc1,-1.5,-1.2,21.1,3.8,-1.6,2.8,x,x
COc1cc(OC)cc(C(=O)NC(=S)N2CCCCCC2)c1,-9.9,5.2,-38.7,43.3*,3.3,-0.7,1.8,4.2
COc1ccc(-n2c(N)c(C(=O)NCc3ccco3)c3nc4ccccc4nc32)c(OC)c1,1.0,-1.1,u,39.2*,3.7,33.2,9.8,17.0
COC(=O)c1cc(NC(=O)c2cccc(C(F)(F)F)c2)c(=O)oc1C/C=N/OCc1cccc(Cl)c1Cl,6.4,4.0,11.6,35.1*,-3.6,x,38.0*,45.3*
COc1ccccc1N1N=C(c2ccc([N+](=O)[O-])cc2)CC1c1ccccc1 (configuration not stated),8.5,-0.9,2.0,52.1*,0.8,x,46.0*,56.8*
CN(C)c1ccc(/C=C2\CCCc3c2nc2ccccc2c3C(=O)O)cc1,-3.0,-1.2,1.9,25.4*,-5.2,11.7,28.3*,39.0*
CCC1C/C(=C\c2cc(OC)c(OC)cc2OC)C(=O)/C(=C/c2cc(OC)c(OC)cc2OC)C1 (configuration not stated),7.6,-2.0,0.4,64.0*,-6.5,101.8*,88.4*,97.4*
O=C(Oc1ccc(C(=S)N2CCOCC2)cc1Cl)c1ccccc1F,-1.6,2.3,-5.1,1.2,-1.8,2.0,x,x
O=C1CCCC/C1=C\Nc1ccc(S(=O)(=O)Nc2cnc3ccccc3n2)cc1,-13.2,-0.9,-5.3,54.6*,-0.3,x,32.7*,45.2*
C/C(CC(=O)NCc1ccco1)=N\NC(=O)Cc1ccc(-c2ccccc2)cc1,-1.8,0.7,-3.7,38.1*,-6.6,-2.8,-0.3,4.3
Nc1c(C(=O)c2ccccc2)sc2snc(SCC(=O)c3ccccc3)c12,10.5,0.5,22.1,101.6*,-17.5,37.8,71.1*,77.3*
O=C1CC(=O)N(CCNc2ncc(C(F)(F)F)cc2Cl)C(=O)N1,-0.6,-0.7,-2.9,38.3*,-0.4,18.6,23.4,38.9*
CCN(CC)c1ccc(/C=C(\C#N)c2ccccn2)cc1,16.1,-5.7,4.5,135.1*,-20.5,x,123.7*,129.5*
Nc1c(C(=O)N/N=C/c2cccnc2)oc2nc(-c3ccco3)cc(-c3ccco3)c12,-4.0,2.8,8.7,44.4*,x,-48.5,75.5*,80.5*
SMILES,IDE cell inh,Rin1 Abl inh,Calb FLC,TPT1 inhibitor,IDE act,Rpn11 inh,TPT1 inh confirm,RNase T1 inh
CCN1C(=O)S/C(=C\c2ccc(N3CCOCC3)cc2C)C1=O,6.5,-2.1,-8.9,39.2*,-3.0,36.4,54.9*,68.7*
COc1ccc(C#Cc2ccc(C3=CC(=O)CC(C)(C)C3=O)cc2)cc1,x,0.1,x,x,x,x,x,x
Cc1csc(NC(=O)c2cc3c(s2)-c2ccccc2OC3)n1,-0.1,1.6,7.3,-1.6,-0.2,-1.9,x,x
COc1ccc(/C=N/Nc2ccc([N+](=O)[O-])cc2)cc1O,2.9,-3.2,-18.6,82.1*,-2.1,x,97.7*,106.3*
CN(CCC#N)c1ccc(C=C(C#N)c2ccc(Br)cc2)cc1,x,-0.3,x,x,x,31.7,x,x
COc1ccc(-n2c(O)c(/C=N/NS(=O)(=O)c3cccc([N+](=O)[O-])c3)c3ccccc3c2=O)cc1OC,7.3,-0.5,22.0,69.9*,-13.3,x,114.7*,118.5*
CCN1CCc2nc(NC(=O)c3ccc4c(c3)OCCO4)sc2C1,9.3,-1.1,19.1,35.7*,4.3,31.4,21.5,28.2*
CCN(C1CCS(=O)(=O)C1)S(=O)(=O)c1ccc(Cl)s1 (configuration not stated),x,-4.5,x,x,5.8,-1.5,x,x
N#CCSc1ccccc1NC(=O)COC(=O)Cc1c[nH]c2ccccc12,0.5,-4.0,x,x,0.2,20.5,x,x
COc1cccc(C2=CC(=O)CC(C)(C)C2)n1,-1.3,0.3,-1.4,-3.9,-1.1,-2.3,x,x
O=C(c1cc(-c2cccnc2)nc2ccccc12)N1CCN(S(=O)(=O)c2cccs2)CC1,-1.3,-1.4,x,x,1.2,-1.0,x,x
CCCc1nnc(SCC(=O)Nc2cccc(Cl)c2Cl)o1,-2.3,2.0,-2.4,2.9,6.4,4.4,x,x

# Assay outcomes as filed in PubChem.
